Several values for one entry are separate records, joined by “and”; a condition that tells them apart may be missing. Equal values may be shown once.
Each compound was assayed on H9c2 (assay: protection of cardiomyocytes from stress damage, SAR follow-up, cell-based, panel, H9c2 and HL-1, ATP luminescence, set 2 (AID 651871;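 also: cells exposed to stressor for 2 h before ATP readout; reference of the scale not given here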)). Conditions: H9c2/HL-1 cardiomyocytes, 2-deoxyglucose stress, with 2-deoxyglucose; run 8, at 79 µM (top of the series).

| SMILES | activity (protection/inhibition) |
| --- | --- |
| COc1ccc2nc(-c3cc(OC)c(OC)c(OC)c3)cc(C(=O)NCC(=O)Nc3ccc(C(C)=O)cc3)c2c1 | 83.5% |
| COc1ccc2c(c1OC)C(=O)N1c3ccccc3C(=O)N(Cc3cccc(Cl)c3Cl)C21 (stereo not drawn) | 89.8% and 74.3% and -3.43% |
| CCOC(=O)c1cccc(NC(=O)CNC(=O)c2cc(-c3cc(OC)c(OC)c(OC)c3)nc3ccccc23)c1 | 92.9% |

From PubChem BioAssay AID651871 (Sanford-Burnham Center for Chemical Genomics, 2012)
